Assay results reported in PubChem BioAssay (NCI).
Compounds without any hit were thinned out: in the full panel of roughly 79,000, 15% have a hit. Unmarked numbers belong to inactive results. Activity calls are given as the source filed them. Rule as the data show it: active = growth inhibition above about 70%; inactive = the rest.

Tests used:
[1] = NCI Yeast Anticancer Drug Screen. Data for the wt1 strain (AID 149);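 also: 0% = growth of vehicle-treated wt1 cultures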; details: S. cerevisiae wt1 strain (SPY 50644) growth inhibition, stronger effect = higher value
In short: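 Yeast wt1 strain exposed to compounds; growth inhibition measured relative to vehicle-treated controls.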

[2] = NCI Yeast Anticancer Drug Screen. Data for the rad50EPP+ strain (AID 151);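 also: 0% = growth of vehicle-treated control cultures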; details: S. cerevisiae rad50 mutant strain, stronger effect = higher value
In short: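 In this screen, rad50EPP+ yeast were exposed to compounds. Growth inhibition was scored against vehicle-treated controls.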

[3] = NCI Yeast Anticancer Drug Screen. Data for the rad50 strain (AID 155);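 also: 0% = growth of vehicle-only cultures of the same strain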; details: S. cerevisiae rad50 strain growth inhibition, stronger effect = higher value
In short: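 Yeast carrying a defined DNA repair defect were exposed to test compounds, and growth was compared with vehicle-treated controls to give percent inhibition.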

[4] = NCI Yeast Anticancer Drug Screen. Data for the mec2-1 strain (AID 157); details: S. cerevisiae mec2-1 strain, stronger effect = higher value
In short: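 Vehicle-treated cultures served as reference for growth inhibition of compound-exposed mec2-1 yeast.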

[5] = NCI Yeast Anticancer Drug Screen. Data for the rad14 strain (AID 159);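 also: 0% = growth of vehicle-treated control cultures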; details: S. cerevisiae rad14 strain growth inhibition, stronger effect = higher value
In short: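 Yeast cells carrying a defined DNA-repair defect were exposed to compounds, and growth inhibition was calculated relative to vehicle-treated control cultures.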

[6] = NCI Yeast Anticancer Drug Screen. Data for the sgs1 mgt1 strain (AID 161);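 also: 0% = growth of cultures given vehicle only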; details: S. cerevisiae sgs1 mgt1 strain, stronger effect = higher value
In short: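 Inhibition of yeast growth, normalised to vehicle-treated controls, is reported for a strain bearing genetic alterations in DNA damage repair.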

[7] = NCI Yeast Anticancer Drug Screen. Data for the CLN2oe strain (AID 163);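 also: 0% = growth of vehicle-only control cultures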; details: S. cerevisiae CLN2oe strain, stronger effect = higher value
In short: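 Inhibition relative to vehicle-treated yeast is reported. Cells: strain with genetic alteration in cell-cycle control, grown with compound.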

[8] = NCI Yeast Anticancer Drug Screen. Data for the bub3 strain (AID 167); details: S. cerevisiae bub3 mutant strain, stronger effect = higher value
In short: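 Compounds were applied to a genetically altered yeast strain carrying a cell-cycle control defect. Growth inhibition was scored against vehicle-treated controls.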

[9] = NCI Yeast Anticancer Drug Screen. Data for the wt2 strain (AID 169);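 also: 0% = growth of vehicle-treated yeast cultures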; details: S. cerevisiae wt2 strain growth inhibition, stronger effect = higher value
In short: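 Inhibition of yeast growth was determined after compound treatment, normalised to controls receiving only vehicle.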

[10] = NCI Yeast Anticancer Drug Screen. Data for the mlh1 strain (AID 171);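 also: 0% = growth of vehicle-treated control cultures of the same strain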; details: S. cerevisiae mlh1 strain growth inhibition, stronger effect = higher value
In short: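 Vehicle-normalised growth inhibition of a repair- or checkpoint-altered yeast strain following compound treatment.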

[11] = NCI Yeast Anticancer Drug Screen. Data for the sgs1 strain (AID 173);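 also: 0% = growth of vehicle-only control cultures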; details: S. cerevisiae sgs1 mutant, stronger effect = higher value
In short: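 Screen format: yeast with repair or checkpoint alterations, compound exposure, growth read relative to vehicle.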

[12] = NCI Yeast Anticancer Drug Screen. Data for the mlh1 rad18 strain (AID 175); details: S. cerevisiae mlh1 rad18 strain growth inhibition, stronger effect = higher value
In short: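 Vehicle-treated cultures served as the reference for growth inhibition in a yeast strain carrying DNA damage repair alterations exposed to each compound.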

[13] = NCI Yeast Anticancer Drug Screen. Data for the rad18 strain (AID 177); details: S. cerevisiae rad18 mutant growth inhibition, stronger effect = higher value
In short: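 Test articles were incubated with altered yeast defective in DNA damage repair. Results are given as inhibition of growth versus vehicle.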

[14] = NCI Yeast Anticancer Drug Screen. Data for the cln2 rad14 strain (AID 165);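 also: 0% = growth equal to vehicle treated cultures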; details: S. cerevisiae cln2 rad14 strain, stronger effect = higher value
In short: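 Each compound was tested on cln2 rad14 yeast. Inhibition of growth was calculated against vehicle-exposed controls.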

[15] = at 5.0 µM (retest, dose inferred, filed as 0.5)
[16] = at 50.0 µM (retest, dose inferred, filed as 5.0)

For Cc1ccc2c(/C=C/c3ccc(N(C)C)cc3)ccnc2c1C, the growth inhibition ([1]; at 1.2 µM) was -44%, the growth inhibition ([1]; at 3.7 µM) was -45% and the growth inhibition ([1]; at 11.0 µM) was -44%. For the same compound, the growth inhibition ([1]; at 33.0 µM) was -39%, the growth inhibition ([1]; at 100.0 µM) was 59% and the growth inhibition ([2]; at 1.2 µM) was -22%. It also gave a growth inhibition ([2]; at 3.7 µM) of -30%, a growth inhibition ([2]; at 11.0 µM) of -15% and a growth inhibition ([2]; at 33.0 µM) of 22%. The growth inhibition ([2]; at 100.0 µM) was 41%, the growth inhibition ([3]; at 1.2 µM) was -15% and the growth inhibition ([3]; at 3.7 µM) was -41%. The growth inhibition [3, 15] was 9%, the growth inhibition ([3]; at 11.0 µM) was -20% and the growth inhibition ([3]; at 33.0 µM) was 14%. For the same compound, the growth inhibition [3, 16] was 35%, the growth inhibition ([3]; at 50.0 µM) was 71.4% (active) and the growth inhibition ([3]; at 100.0 µM) was 67%. It also gave a growth inhibition ([4]; at 1.2 µM) of -27%, a growth inhibition ([4]; at 3.7 µM) of -33% and a growth inhibition [4, 15] of -7%. For the same compound, the growth inhibition ([4]; at 11.0 µM) was -42%, the growth inhibition ([4]; at 33.0 µM) was -16% and the growth inhibition [4, 16] was 21%. The growth inhibition ([4]; at 50.0 µM) was 84.8% (active), the growth inhibition ([4]; at 100.0 µM) was 58% and the growth inhibition ([5]; at 1.2 µM) was -25%. It also gave a growth inhibition ([5]; at 3.7 µM) of -11%, a growth inhibition ([5]; at 11.0 µM) of -11% and a growth inhibition ([5]; at 33.0 µM) of -6%. The growth inhibition ([5]; at 100.0 µM) was 77% (active), the growth inhibition [6, 15] was 33% and the growth inhibition [6, 16] was 87% (active). For the same compound, the growth inhibition ([6]; at 50.0 µM) was 86.5% (active), the growth inhibition ([7]; at 1.2 µM) was 26% and the growth inhibition ([7]; at 3.7 µM) was 34%. For the same compound, the growth inhibition ([7]; at 11.0 µM) was 26%, the growth inhibition ([7]; at 33.0 µM) was 39% and the growth inhibition ([7]; at 100.0 µM) was 71% (active). The growth inhibition ([8]; at 1.2 µM) was -8%, the growth inhibition ([8]; at 3.7 µM) was 7% and the growth inhibition [8, 15] was 43%. For the same compound, the growth inhibition ([8]; at 11.0 µM) was 28%, the growth inhibition ([8]; at 33.0 µM) was 58% and the growth inhibition [8, 16] was 81% (active). For the same compound, the growth inhibition ([8]; at 50.0 µM) was 79.5% (active), the growth inhibition ([8]; at 100.0 µM) was 84% (active) and the growth inhibition ([9]; at 1.2 µM) was -12%. The growth inhibition ([9]; at 3.7 µM) was -45%, the growth inhibition ([9]; at 11.0 µM) was -4% and the growth inhibition ([9]; at 33.0 µM) was 63%. The growth inhibition ([9]; at 100.0 µM) was 86% (active), the growth inhibition ([10]; at 1.2 µM) was -13% and the growth inhibition ([10]; at 3.7 µM) was -28%. For the same compound, the growth inhibition ([10]; at 11.0 µM) was -19%, the growth inhibition ([10]; at 33.0 µM) was 54% and the growth inhibition ([10]; at 100.0 µM) was 87% (active). The growth inhibition ([11]; at 1.2 µM) was -26%, the growth inhibition ([11]; at 3.7 µM) was -51% and the growth inhibition ([11]; at 11.0 µM) was -4%. The growth inhibition ([11]; at 33.0 µM) was 82% (active), the growth inhibition ([11]; at 100.0 µM) was 87% (active) and the growth inhibition [12, 15] was 1%. For the same compound, the growth inhibition [12, 16] was 14%, the growth inhibition ([12]; at 50.0 µM) was 81.8% (active) and the growth inhibition ([13]; at 1.2 µM) was 1%. For the same compound, the growth inhibition ([13]; at 3.7 µM) was -9%, the growth inhibition ([13]; at 11.0 µM) was -12% and the growth inhibition ([13]; at 33.0 µM) was 29%. The growth inhibition ([13]; at 100.0 µM) was 65%.

Work on CC(O)CN1C(=O)c2cccc3cc([N+](=O)[O-])cc(c23)C1=O (stereo not given) yielded a growth inhibition ([1]; at 1.2 µM) of -7%, a growth inhibition ([1]; at 3.7 µM) of 5% and a growth inhibition ([1]; at 11.0 µM) of 1%. For the same compound, the growth inhibition ([1]; at 33.0 µM) was -3%, the growth inhibition ([1]; at 100.0 µM) was 0% and the growth inhibition ([2]; at 1.2 µM) was 10%. The growth inhibition ([2]; at 3.7 µM) was 8%, the growth inhibition ([2]; at 11.0 µM) was 18% and the growth inhibition ([2]; at 33.0 µM) was 55%. For the same compound, the growth inhibition ([2]; at 100.0 µM) was 60%, the growth inhibition ([3]; at 1.2 µM) was -2% and the growth inhibition ([3]; at 3.7 µM) was 27%. The growth inhibition [3, 15] was 56%, the growth inhibition ([3]; at 11.0 µM) was 75% (active) and the growth inhibition ([3]; at 33.0 µM) was 88% (active). The growth inhibition [3, 16] was 78% (active), the growth inhibition ([3]; at 50.0 µM) was 50.9% and the growth inhibition ([3]; at 100.0 µM) was 91% (active). For the same compound, the growth inhibition ([4]; at 1.2 µM) was -17%, the growth inhibition ([4]; at 3.7 µM) was -11% and the growth inhibition [4, 15] was -16%. The growth inhibition ([4]; at 11.0 µM) was 2%, the growth inhibition ([4]; at 33.0 µM) was 34% and the growth inhibition [4, 16] was 65%. It also gave a growth inhibition ([4]; at 50.0 µM) of 67.4%, a growth inhibition ([4]; at 100.0 µM) of 42% and a growth inhibition ([5]; at 1.2 µM) of 2%. It also gave a growth inhibition ([5]; at 3.7 µM) of 12%, a growth inhibition ([5]; at 11.0 µM) of 14% and a growth inhibition ([5]; at 33.0 µM) of 19%. It also gave a growth inhibition ([5]; at 100.0 µM) of 21%, a growth inhibition [6, 15] of -13% and a growth inhibition [6, 16] of 15%. For the same compound, the growth inhibition ([6]; at 50.0 µM) was 58%, the growth inhibition ([7]; at 1.2 µM) was 20% and the growth inhibition ([7]; at 3.7 µM) was 0%. The growth inhibition ([7]; at 11.0 µM) was -2%, the growth inhibition ([7]; at 33.0 µM) was -5% and the growth inhibition ([7]; at 100.0 µM) was -5%. The growth inhibition [14, 15] was 5%, the growth inhibition [14, 16] was 33% and the growth inhibition ([14]; at 50.0 µM) was 13.4%. It also gave a growth inhibition ([8]; at 1.2 µM) of -8%, a growth inhibition ([8]; at 3.7 µM) of -6% and a growth inhibition [8, 15] of 8%. For the same compound, the growth inhibition ([8]; at 11.0 µM) was -11%, the growth inhibition ([8]; at 33.0 µM) was -21% and the growth inhibition [8, 16] was 32%. The growth inhibition ([8]; at 50.0 µM) was 39.4%, the growth inhibition ([8]; at 100.0 µM) was -30% and the growth inhibition ([9]; at 1.2 µM) was -27%. It also gave a growth inhibition ([9]; at 3.7 µM) of -18%, a growth inhibition ([9]; at 11.0 µM) of -13% and a growth inhibition ([9]; at 33.0 µM) of -12%. It also gave a growth inhibition ([9]; at 100.0 µM) of 2%, a growth inhibition ([10]; at 1.2 µM) of 5% and a growth inhibition ([10]; at 3.7 µM) of 4%. The growth inhibition ([10]; at 11.0 µM) was 14%, the growth inhibition ([10]; at 33.0 µM) was 50% and the growth inhibition ([10]; at 100.0 µM) was 47%. The growth inhibition ([11]; at 1.2 µM) was -6%, the growth inhibition ([11]; at 3.7 µM) was -15% and the growth inhibition ([11]; at 11.0 µM) was 6%. The growth inhibition ([11]; at 33.0 µM) was 15%, the growth inhibition ([11]; at 100.0 µM) was 30% and the growth inhibition ([13]; at 1.2 µM) was -11%. For the same compound, the growth inhibition ([13]; at 3.7 µM) was 2%, the growth inhibition ([13]; at 11.0 µM) was 9% and the growth inhibition ([13]; at 33.0 µM) was 67%. The growth inhibition ([13]; at 100.0 µM) was 88% (active).
